Consider eight compounds from PubChem BioAssay (EPA / NIEHS).

Calls of active or inactive are those of the source. Rule for the calls: active = hit-call score of the fitted dose curve at least 0.9, where 1 is the maximum; inactive = score below 0.9.

Holding throughout (settings): mRNA level, 48 h; actives raise or lower the signal
Read-out in test [1]: Potassium channel subfamily K member 1 (KCNK1), KCNK1 (gene 3775)
Put plainly: LTEA_HepaRG_KCNK1: Life Technologies and Expression Analysis (LTEA) Assay for Potassium channel subfamily K member 1 (KCNK1) using HepaRG (AID 2283511). The method in brief:
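Gain or loss of KCNK1 mRNA is the read-out, quantified by qRT-PCR against three housekeeping genes after 48 h chemical treatment of human HepaRG liver cells. Concentrations ran from 100 uM downward in half-log steps, vehicle 0.5% DMSO.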

Read-out in test [2]: Keratin 19 (KRT19), KRT19 (gene 3880)
Put plainly: LTEA_HepaRG_KRT19: Life Technologies and Expression Analysis (LTEA) Assay for Keratin 19 (KRT19) using HepaRG (AID 2283512). In short, it runs like this: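 KRT19 transcript levels, measured by Fluidigm qRT-PCR against three housekeeping genes, are fitted for gain or loss of signal relative to DMSO. Human HepaRG cells receive test chemicals (top 100 uM, half-log steps, 0.5% DMSO) for 48 hours.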

Read-out in test [3]: JUN Transcription Factor, JUN (gene 3725)
Kind of test: LTEA_HepaRG_JUN: Life Technologies and Expression Analysis (LTEA) Assay for JUN Transcription Factor using HepaRG (AID 2283513). In short, it runs like this:
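Cells plated 48 h, medium switched to serum-free induction medium, then dosed 48 h (100 uM top, half-log dilutions, 0.5% DMSO). RNA isolated; JUN measured by qRT-PCR against three housekeeping genes; gain or loss fitted relative to DMSO.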

Read-out in test [4]: Lipase C (LIPC), LIPC (gene 3990)
Put plainly: LTEA_HepaRG_LIPC: Life Technologies and Expression Analysis (LTEA) Assay for Lipase C (LIPC) using HepaRG (AID 2283514). The method in brief:
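Read-out is LIPC transcript level by TaqMan qRT-PCR, normalized to three housekeeping genes, after 48 h chemical treatment of human HepaRG liver cells. Curves span eight concentrations topping at 100 uM; activity in either direction scored relative to 0.5% DMSO.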

Read-out in test [5]: Lipoprotein lipase (LPL), LPL (gene 4023)
Put plainly: LTEA_HepaRG_LPL: Life Technologies and Expression Analysis (LTEA) Assay for Lipoprotein lipase (LPL) using HepaRG (AID 2283515). The method in brief:
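Read-out is LPL transcript level by qRT-PCR, normalized to three housekeeping genes and fitted bidirectionally against the DMSO control. Human HepaRG cells received chemicals for 48 h at up to 100 uM.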

Read-out in test [6]: MicroRNA 122 (MIR122), gene 406906
Put plainly: LTEA_HepaRG_MIR122: Life Technologies and Expression Analysis (LTEA) Assay for MicroRNA 122 (MIR122) using HepaRG (AID 2283516). Note: the transcript read is the microRNA miR-122. In short, it runs like this: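 HepaRG plated 48 h, switched to serum-free induction medium, then treated in duplicate for 48 h (100 uM top, half-log steps, 0.5% DMSO vehicle). RNA isolated, qRT-PCR performed, concentration-response fitted both directions relative to DMSO.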

Read-out in test [7]: matrix metalloproteinase-10 (MMP10), MMP10 (gene 4319)
Kind of test: LTEA_HepaRG_MMP10: Life Technologies and Expression Analysis (LTEA) Assay for matrix metalloproteinase-10 (MMP10) using HepaRG (AID 2283517). In short, it runs like this: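 Gain or loss of MMP10 mRNA is fitted relative to the 0.5% DMSO vehicle. The human hepatic line HepaRG receives a 48-hour serum-free exposure, in duplicate, with a maximum concentration of 100 uM.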

Read-out in test [8]: MYC, MYC (gene 4609)
Put plainly: LTEA_HepaRG_MYC: Life Technologies and Expression Analysis (LTEA) Assay for MYC using HepaRG (AID 2283518). In short, it runs like this: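 HepaRG, ~100,000 cells/well, collagen I; 48 h plating; serum-free induction medium; 48 h dosing, duplicate, 100 uM top, half-log, 0.5% DMSO; total RNA → qRT-PCR MYC; gain/loss fit vs DMSO.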

Read-out in test [9]: matrix metalloproteinase-3 (MMP3), MMP3 (gene 4314)
Kind of test: LTEA_HepaRG_MMP3: Life Technologies and Expression Analysis (LTEA) Assay for matrix metalloproteinase-3 (MMP3) using HepaRG (AID 2283519). The method in brief:
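HepaRG, human; 48 h dosing, 8 conc. (max 100 uM, half-log), duplicate, 0.5% DMSO. Readout: MMP3 transcript by Fluidigm TaqMan qRT-PCR, ACTB/GAPDH/POLR2A-normalised. Gain or loss fitted vs DMSO.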

Read-out in test [10]: Paternally Expressed 10 (PEG10), PEG10 (gene 23089)
Put plainly: LTEA_HepaRG_PEG10: Life Technologies and Expression Analysis (LTEA) Assay for Paternally Expressed 10 (PEG10) using HepaRG (AID 2283520). The method in brief: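 HepaRG, 48 h post-plating → serum-free induction medium → 48 h chemical exposure (duplicate, 8-pt, max 100 uM, half-log, 0.5% DMSO) → lysis in RLT → TaqMan qRT-PCR for PEG10, ACTB/GAPDH/POLR2A normalisation.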

Read-out in test [11]: Nuclear factor NF-kappa-B p105 subunit (Homo sapiens) (UniProt P19838)
Put plainly: LTEA_HepaRG_NFKB1: Life Technologies and Expression Analysis (LTEA) Assay for Nuclear Factor Kappa B Subunit 1 (NFKB1) using HepaRG (AID 2283521). In short, it runs like this:
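Differentiated human HepaRG cells were exposed for 48 h in serum-free induction medium to eight concentrations (top 100 uM, half-log steps, 0.5% DMSO), in duplicate. NFKB1 mRNA was measured by TaqMan qRT-PCR, normalized to ACTB/GAPDH/POLR2A, and fitted bidirectionally against DMSO.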

Read-out in test [12]: Protein phosphatase 2A (PPP2R4), PTPA (gene 5524)
Kind of test: LTEA_HepaRG_PPP2R4: Life Technologies and Expression Analysis (LTEA) Assay for Protein phosphatase 2A (PPP2R4) using HepaRG (AID 2283522). The method in brief:
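Readout is PPP2R4 transcript level by microfluidic qRT-PCR after 48 h chemical treatment of human HepaRG liver cells. Concentrations spanned 100 uM downward in half-log steps; gain or loss of signal was fitted relative to DMSO.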

Read-out in test [13]: Phosphatase and tensin (PTEN), PTEN (gene 5728)
Put plainly: LTEA_HepaRG_PTEN: Life Technologies and Expression Analysis (LTEA) Assay for Phosphatase and tensin (PTEN) using HepaRG (AID 2283523). The method in brief: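 Read-out is PTEN transcript level by multiplexed TaqMan qRT-PCR after 48 h chemical treatment of human HepaRG cultures in serum-free induction medium. Concentrations spanned 100 uM downward in half-log steps, 0.5% DMSO throughout; activity fitted in both directions against vehicle.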

Read-out in test [14]: Pyruvate Dehydrogenase Kinase 4 (PDK4), PDK4 (gene 5166)
Put plainly: LTEA_HepaRG_PDK4: Life Technologies and Expression Analysis (LTEA) Assay for Pyruvate Dehydrogenase Kinase 4 (PDK4) using HepaRG (AID 2283525). The method in brief: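 In this multiplexed human HepaRG expression assay, cells are treated 48 h with test chemicals across an eight-point range starting at 100 uM. PDK4 mRNA changes, normalized to ACTB/GAPDH/POLR2A, are fitted in both directions relative to vehicle.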

Read-out in test [15]: NAD(P)H dehydrogenase [quinone] 1 (NQO1), NQO1 (gene 1728)
Kind of test: LTEA_HepaRG_NQO1: Life Technologies and Expression Analysis (LTEA) Assay for NAD(P)H dehydrogenase [quinone] 1 (NQO1) using HepaRG (AID 2283526). In short, it runs like this: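 HepaRG, 48 h post-plating → serum-free induction medium → test chemical 48 h (duplicate, 100 uM top, half-log x8, 0.5% DMSO) → RNA isolation → qRT-PCR, ACTB/GAPDH/POLR2A normalization; bidirectional curve fit vs DMSO baseline.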

Read-out in test [16]: Nuclear factor erythroid 2-related factor 2 (Homo sapiens) (UniProt Q16236)
Put plainly: LTEA_HepaRG_NFE2L2: Life Technologies and Expression Analysis (LTEA) Assay for Nuclear factor erythroid 2-related factor 2 (NFE2L2) Transcription Factor using HepaRG (AID 2283527).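 For outcome: TaqMan qRT-PCR transcript level normalised to ACTB GAPDH and POLR2A housekeeping genes.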 The method in brief: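 Transcript level of NFE2L2 is the read-out, measured by microfluidic TaqMan qRT-PCR and normalized to three housekeeping genes. Human HepaRG cultures received test chemical for 48 h at up to 100 uM in half-log steps. Gain or loss of signal is fitted relative to 0.5% DMSO.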

Read-out in test [17]: succinate dehydrogenase complex iron sulfur subunit B (SDHB), SDHB (gene 6390)
Put plainly: LTEA_HepaRG_SDHB: Life Technologies and Expression Analysis (LTEA) Assay for succinate dehydrogenase complex iron sulfur subunit B (SDHB) using HepaRG (AID 2283528). The method in brief:
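HepaRG, 48 h exposure, 8-pt half-log series from 100 uM in 0.5% DMSO, duplicates. Readout: SDHB mRNA by Fluidigm qRT-PCR vs housekeeping genes; bidirectional fit relative to DMSO.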

Read-out in test [18]: Signal transducer and activator of transcription 3 (Homo sapiens) (UniProt P40763)
Kind of test: LTEA_HepaRG_STAT3: Life Technologies and Expression Analysis (LTEA) Assay for Signal transducer and activator of transcription (STAT3) using HepaRG (AID 2283529). The method in brief: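 Read-out is STAT3 mRNA level by qRT-PCR, normalized to three housekeeping genes, in human HepaRG liver cells treated for 48 h. Concentrations ran from 100 uM downward in half-log steps; curves were fitted for gain or loss relative to 0.5% DMSO.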

Read-out in test [19]: solute carrier (SLC22A1), SLC22A1 (gene 6580)
Put plainly: LTEA_HepaRG_SLC22A1: Life Technologies and Expression Analysis (LTEA) Assay for solute carrier (SLC22A1) using HepaRG (AID 2283524). In short, it runs like this: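 HepaRG (human liver line), 48 h dosing in serum-free induction medium; 8 conc., half-log down from 100 uM, 0.5% DMSO vehicle, duplicates. Endpoint: SLC22A1 mRNA, qRT-PCR, housekeeping-normalized; gain/loss fit vs DMSO.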

By AC50 is commonly meant the midpoint of the concentration-response curve, whichever way the signal moves.

Sequence of Signal transducer and activator of transcription 3 (Homo sapiens) (P40763 whole entry, looked up): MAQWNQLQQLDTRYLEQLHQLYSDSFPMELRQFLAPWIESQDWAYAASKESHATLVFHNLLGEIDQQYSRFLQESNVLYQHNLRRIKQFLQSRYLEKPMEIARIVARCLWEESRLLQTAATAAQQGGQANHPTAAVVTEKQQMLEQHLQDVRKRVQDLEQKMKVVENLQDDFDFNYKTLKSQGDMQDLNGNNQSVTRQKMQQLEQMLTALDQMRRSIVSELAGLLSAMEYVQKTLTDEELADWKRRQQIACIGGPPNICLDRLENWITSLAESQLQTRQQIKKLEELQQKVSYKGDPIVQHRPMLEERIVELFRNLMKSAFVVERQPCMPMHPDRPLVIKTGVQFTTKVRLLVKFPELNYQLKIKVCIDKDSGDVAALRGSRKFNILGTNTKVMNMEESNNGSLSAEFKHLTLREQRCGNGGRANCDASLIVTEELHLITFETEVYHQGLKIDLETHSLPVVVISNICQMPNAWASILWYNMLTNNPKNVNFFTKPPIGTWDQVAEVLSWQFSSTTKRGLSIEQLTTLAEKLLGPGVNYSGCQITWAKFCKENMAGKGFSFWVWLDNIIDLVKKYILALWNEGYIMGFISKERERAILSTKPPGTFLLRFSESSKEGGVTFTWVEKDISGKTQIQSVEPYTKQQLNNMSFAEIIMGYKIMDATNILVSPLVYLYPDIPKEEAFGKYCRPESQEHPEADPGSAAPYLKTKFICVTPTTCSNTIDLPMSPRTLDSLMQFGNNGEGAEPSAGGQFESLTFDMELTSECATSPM
Sequence of Nuclear factor erythroid 2-related factor 2 (Homo sapiens) (Q16236 whole entry, looked up): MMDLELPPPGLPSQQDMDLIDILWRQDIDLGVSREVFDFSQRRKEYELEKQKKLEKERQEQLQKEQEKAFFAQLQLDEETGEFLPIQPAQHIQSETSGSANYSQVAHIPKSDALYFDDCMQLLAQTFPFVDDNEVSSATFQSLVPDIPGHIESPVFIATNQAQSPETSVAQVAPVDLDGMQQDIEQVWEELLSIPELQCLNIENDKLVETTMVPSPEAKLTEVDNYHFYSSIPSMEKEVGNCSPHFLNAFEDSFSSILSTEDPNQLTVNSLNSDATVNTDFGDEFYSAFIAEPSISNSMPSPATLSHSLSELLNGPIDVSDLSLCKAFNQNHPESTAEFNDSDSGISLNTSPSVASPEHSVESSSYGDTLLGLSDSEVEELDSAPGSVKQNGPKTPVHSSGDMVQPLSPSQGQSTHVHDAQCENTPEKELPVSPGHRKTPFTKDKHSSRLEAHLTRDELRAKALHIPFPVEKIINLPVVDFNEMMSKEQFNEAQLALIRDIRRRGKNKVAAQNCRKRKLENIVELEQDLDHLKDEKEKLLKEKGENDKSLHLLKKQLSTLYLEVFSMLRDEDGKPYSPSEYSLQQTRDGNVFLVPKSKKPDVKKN
Sequence of Nuclear factor NF-kappa-B p105 subunit (Homo sapiens) (P19838 whole entry, looked up): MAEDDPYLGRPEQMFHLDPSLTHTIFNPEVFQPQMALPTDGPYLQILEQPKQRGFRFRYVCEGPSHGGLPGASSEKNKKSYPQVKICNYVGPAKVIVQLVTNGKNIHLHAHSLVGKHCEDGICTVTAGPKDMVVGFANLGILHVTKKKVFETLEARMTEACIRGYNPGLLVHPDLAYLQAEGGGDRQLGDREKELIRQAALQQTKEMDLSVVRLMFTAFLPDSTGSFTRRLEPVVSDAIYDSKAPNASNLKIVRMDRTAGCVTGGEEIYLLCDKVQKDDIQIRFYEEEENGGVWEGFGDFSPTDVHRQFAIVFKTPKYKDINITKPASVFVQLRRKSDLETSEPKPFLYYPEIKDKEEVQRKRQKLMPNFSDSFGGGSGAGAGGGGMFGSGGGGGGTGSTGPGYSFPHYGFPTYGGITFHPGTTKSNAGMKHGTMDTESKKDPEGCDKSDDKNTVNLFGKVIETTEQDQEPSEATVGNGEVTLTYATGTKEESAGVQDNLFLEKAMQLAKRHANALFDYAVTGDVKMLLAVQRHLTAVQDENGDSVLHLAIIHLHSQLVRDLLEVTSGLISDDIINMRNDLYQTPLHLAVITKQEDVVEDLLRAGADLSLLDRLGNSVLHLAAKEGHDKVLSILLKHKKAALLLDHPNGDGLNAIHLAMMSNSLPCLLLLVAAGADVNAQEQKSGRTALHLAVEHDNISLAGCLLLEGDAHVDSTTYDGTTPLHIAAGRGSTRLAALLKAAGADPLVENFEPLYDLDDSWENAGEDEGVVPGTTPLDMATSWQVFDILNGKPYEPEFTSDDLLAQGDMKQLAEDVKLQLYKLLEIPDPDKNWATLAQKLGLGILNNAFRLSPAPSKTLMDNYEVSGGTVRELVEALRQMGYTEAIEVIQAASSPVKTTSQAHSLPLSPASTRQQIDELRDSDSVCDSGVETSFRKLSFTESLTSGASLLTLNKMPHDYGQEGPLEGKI

`CCN(CC)c1nc(C)cc(OP(=S)(OC)OC)n1`: the call in [1], in test [2], in test [3], in [4], in test [5] and in [6] was inactive. The outcome in [7], in test [8], in test [9], in test [10], in [11] and in test [12] was inactive. The compound was called inactive in [13], in test [14], in [15], in [16], in [17] and in test [18].

Turning to `COCC(=O)N(c1c(C)cccc1C)C(C)C(=O)OC` (stereo not drawn), the compound was classed as inactive in test [1], in test [2], in [3], in test [4], in test [5] and in [6]. In addition, the outcome in test [7], in test [8], in [9], in test [10], in test [12] and in [13] was inactive. The compound was classed as inactive in test [19], in test [14], in [15], in test [16], in [17] and in [18].

In the case of `CC1(C)CCC(=Cc2ccc(Cl)cc2)C1(O)Cn1cncn1` (stereo not drawn), the compound was classed as inactive in [1], in test [2], in [3], in [4], in [5] and in [6]. Besides, the result in test [7], in test [9], in test [10], in test [12], in test [13] and in test [14] was inactive. Moreover, the call in test [15], in test [16], in test [17] and in [18] was inactive.

Consider `COc1cc(Cl)c(OC)cc1Cl`, for which the compound was classed as inactive in test [1], in [2], in test [3], in [4], in test [5] and in test [6]. In addition, the call in [7], in [9], in test [10], in test [11], in [12] and in test [13] was inactive. For the same compound, the result in test [14], in test [15], in test [17] and in test [18] was inactive.

As to `CCNC(=O)NC(=O)C(C#N)=NOC`, the outcome in test [1], in test [2], in test [3], in test [5], in test [6] and in test [7] was inactive. The call in test [9], in test [12], in test [13], in test [14], in test [15] and in test [16] was inactive. Further, the call in [17] and in [18] was inactive. In addition, the values for the AC50 in [4], in test [10] and in [19] were 50 µM (active), 50 µM (active) and 74.2 µM (active), respectively.

In the case of `CN=C=S`, the compound was classed as inactive in test [1], in test [2], in [3], in test [4], in [5] and in [6]. Further, the compound was classed as inactive in test [7], in test [9], in test [10], in test [11], in test [12] and in test [13]. Also, the compound was called inactive in test [19], in test [14], in test [15], in test [16], in test [17] and in test [18].

As for `O=P(O)(O)CCCl`, the outcome in test [1], in test [2], in test [3], in test [4], in test [5] and in test [6] was inactive. The compound was classed as inactive in test [7], in test [9], in test [10], in test [11], in test [12] and in [13]. Moreover, the outcome in test [14], in test [15], in test [16], in test [17] and in test [18] was inactive.

Regarding `CCNP(=S)(OC)O/C(C)=C/C(=O)OC(C)C` (stereo not drawn), the compound was called inactive in [1], in [3], in [4], in test [6], in [7] and in test [8]. The outcome in test [10], in test [11], in test [12], in test [13], in test [14] and in test [15] was inactive. Further, the result in test [17] and in test [18] was inactive. Besides, the AC50 in test [2] was 50 µM (active); in [5] it was 50 µM (active); in test [9], 50 µM (active); in test [16], 9.92 µM (active).
